Compounds with a hit are over-represented: about 7.7% of the library has one in this group of screens.
HCMV inh – inhibitors of human cytomegalovirus; activity change, negative = inhibition, % at 57.5 µM; hit rate 4.5% among 410,000; HFF cells, HCMV-luciferase reporter, 72 h; stronger effect = lower value; in the data active = activity change below about -60%; inconclusive = no clear call, values can overlap the other calls; inactive = above about -39%
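Compounds were evaluated in HFFs infected with an HCMV luciferase reporter virus (MOI 1 PFU/cell). Luciferase in lysates collected 72 h post infection served as the replication measure.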
RE007 growth inh – less growth of the S. pombe RE007 Vpr strain. S. pombe RE007 Vpr strain, BacTiter-Glo ATP luminescence, 24 h. Potency, µM (doses to about 92.2 µM), for inactives: at the top dose activity change, negative = less growth, usual class: inhibitors. hit rate 0.21% among 360,000. AID 651644; active = well fitted falling curve with a large enough effect; inconclusive = small, poorly fitted or top-dose-only effect; inactive = no such curve, though single readings can be large or run the other way; note: potency is the fitted concentration of half-maximal effect; nearly all actives have a fitted effect of over 50% in size
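Fission yeast strain RE007, carrying one chromosomally integrated HIV-1 vpr copy, was seeded at OD 0.01 in PMG+AL medium with 23 nL pinned compound. After 24 h at 30 °C and 99% humidity, viability was read by BacTiter-Glo luminescence.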
FMDV inh – blocks foot and mouth disease virus. FMDV antiviral cell-based qHTS. Potency, µM (highest dose often 57.9 µM), inactives show at the top dose activity change, negative = inhibition, hits mostly inhibitors. hit rate 1.2% among 410,000. AID 1159524; calls by dose curve; tested in HEK293T cells; note: read-out not given here; potency is the fitted concentration of half-maximal effect; nearly all actives have a fitted effect of over 45% in size
FBPA Giardia inh – inhibitors of Giardia lamblia fructose-1,6-bisphosphate aldolase. A8B2U2. purified Giardia FBPA. Potency, µM (top dose mostly 59.6 µM), for the others: top-dose activity, negative = inhibition, hits mostly inhibitors. hit rate 0.71% among 290,000. AID 2451; note: potency is the fitted concentration of half-maximal effect; nearly all actives have a fitted effect of over 55% in size
Target sequence (A8B2U2 whole entry, looked up): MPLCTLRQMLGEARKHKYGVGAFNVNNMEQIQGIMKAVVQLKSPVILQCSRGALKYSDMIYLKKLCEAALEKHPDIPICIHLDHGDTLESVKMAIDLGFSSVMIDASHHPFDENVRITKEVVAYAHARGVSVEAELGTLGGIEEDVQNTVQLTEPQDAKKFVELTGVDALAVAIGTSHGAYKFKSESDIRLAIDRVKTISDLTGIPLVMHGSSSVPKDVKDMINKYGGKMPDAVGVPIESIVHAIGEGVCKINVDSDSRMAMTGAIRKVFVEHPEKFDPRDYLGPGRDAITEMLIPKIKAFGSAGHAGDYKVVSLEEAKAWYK
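Giardia FBPA (40 nM reagent) was preincubated 10 min at RT with compound (up to 57.5 uM final), then substrate plus GAPDH/TPI/NAD/arsenate coupling system with diaphorase/resazurin was added; resorufin fluorescence (525/598 nm) was read after 20 min.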
Sm TGR inh – blocks Schistosoma mansoni thioredoxin glutathione reductase. purified TGR, DTNB reduction, TNB absorbance 405 nm. hit rate 3% among 360,000. Potency, µM (highest dose often 114 µM), for inactives: top-dose activity change, negative = inhibition, hits mostly inhibitors. Q962Y6; note: potency is the fitted concentration of half-maximal effect; nearly all actives have a fitted effect of over 60% in size
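Kinetic colorimetric format: TGR-catalysed, NADPH-driven DTNB reduction monitored via TNB absorbance. Enzyme dispensed at 20 nM; compound exposure 15 min at room temperature before reaction start.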
TbPYK inhibitor – blocks Trypanosoma brucei pyruvate kinase; Q57TT1; TbPYK enzyme, Kinase-Glo Plus ATP luminescence, 45 min; Potency, µM (top dose mostly 76.8 µM), for inactives: at the highest dose activity, negative = inhibition, usual class: inhibitors; hit rate 0.12% among 410,000; note: potency is the fitted concentration of half-maximal effect; nearly all actives have a fitted effect of over 50% in size
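T. brucei PYK with substrate was exposed to pin-transferred compounds across a concentration series, then started with 130 uM ADP (final). After 45 min at room temperature, Kinase-Glo Plus luminescence was read, normalized and curve-fitted.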
Numbers without * were called inactive; [ ] = another dose, or the depositor's remark. Unless noted, calls come from the whole dose curve; as a rule, active = well fitted curve in the direction sought with a large enough effect; inconclusive = small, poorly fitted or top-dose-only effect, or another doubt; inactive = no such curve, though single readings can be large; an effect the other way counts as inactive or inconclusive. % is set by controls: 0 for no effect and ±100 for the full control effect.

`Oc1ccc2cc(Br)ccc2c1CN1CCCC1` gave HCMV inh -10.5, RE007 growth inh -13.1%, FMDV inh -14.4%, FBPA Giardia inh -9.8%, Sm TGR inh 31.6µM* and TbPYK inhibitor 2.4%.
Screening O=[N+]([O-])c1ccc(N2CCN(c3ccccc3O)CC2)c(Cl)c1 returned HCMV inh 4.8, RE007 growth inh inconclusive, FMDV inh -27.9%, FBPA Giardia inh inconclusive, Sm TGR inh 0.9% and TbPYK inhibitor -8.7%.
`COc1ccc(CNC(=O)COC(=O)c2cc(-c3ccco3)nc3ccccc23)cc1` gave FBPA Giardia inh -15.1% and Sm TGR inh 11.2µM*.
`CCOc1ccc(OCc2ccc(C(=O)NN)o2)cc1` gave HCMV inh 42.8, RE007 growth inh 11.7%, FMDV inh 19.9%, FBPA Giardia inh -1.1%, Sm TGR inh 17.7% and TbPYK inhibitor -0.9%.
Screening CC(C)(C)c1nc(N2CCN(C(=O)c3ccco3)CC2)c2nnn(Cc3ccccc3)c2n1 returned HCMV inh inconclusive, RE007 growth inh 15.2%, FMDV inh 28.2µM*, FBPA Giardia inh -1.8%, Sm TGR inh 0.3% and TbPYK inhibitor 0.6%.
For Cc1c(Cl)cccc1NC(=O)Nc1ccc2snnc2c1 the results were HCMV inh -103.9*, FMDV inh 0.0%, Sm TGR inh -3.9% and TbPYK inhibitor -4.9%.
CC(C)CC(=O)Nc1ccc2nc(SCC(=O)N3CCc4ccccc43)sc2c1 was read as HCMV inh 0.7, FMDV inh inconclusive, Sm TGR inh 0.0% and TbPYK inhibitor -0.1%.
For CC1CCN(S(=O)(=O)c2ccc([N+](=O)[O-])cc2)CC1 the results were HCMV inh -5.8, RE007 growth inh 5.1%, FMDV inh -16.1%, FBPA Giardia inh -1.2%, Sm TGR inh -28.1% and TbPYK inhibitor 4.1%.
Screening O=C(NNC(=O)c1cc(-c2ccncc2)nc2ccccc12)Nc1ccc(F)cc1 returned HCMV inh 13.8, RE007 growth inh 4.2%, FMDV inh 22.7%, FBPA Giardia inh -8.7%, Sm TGR inh 15.5% and TbPYK inhibitor 6.6%.
`COc1cccc(N2C(=O)CC(Nc3ccc(N4CCOCC4)cc3)C2=O)c1` (stereo unspecified) gave RE007 growth inh -18.9%, FBPA Giardia inh -24.0%, Sm TGR inh inconclusive and TbPYK inhibitor -19.4%.
For O=C(Cc1ccc(Cl)cc1)NCCc1c[nH]c2ccccc12 the results were HCMV inh 14.8, RE007 growth inh -6.0%, FMDV inh -19.7% and TbPYK inhibitor 3.7%.
Cc1cc(C)n(-c2ccc(C(=O)Nc3cccc(S(=O)(=O)N(C)C)c3)cc2)n1 was read as HCMV inh -95.6*, RE007 growth inh 10.3%, FMDV inh 22.4µM*, FBPA Giardia inh -1.3%, Sm TGR inh -18.7% and TbPYK inhibitor 5.4%.
`Cn1nc(CC(=O)Nc2cccc3ncccc23)c2ccccc2c1=O` gave HCMV inh -66.6*, RE007 growth inh -3.2%, FMDV inh inconclusive, FBPA Giardia inh -16.4%, Sm TGR inh -1.2% and TbPYK inhibitor -9.5%.
For Cc1ccc(-c2cc3cccc[n+]3cc2-c2ccc(C)cc2)cc1 the results were HCMV inh -97.6*, RE007 growth inh -10.8%, FMDV inh 39.8µM*, FBPA Giardia inh 4.1%, Sm TGR inh -5.5% and TbPYK inhibitor -1.1%.
`CC(c1ccccc1)N(CCC(c1ccccc1)C1CCOC(C)(C)C1)C(=O)c1ccco1` (stereo unspecified) gave HCMV inh -100.6*, FMDV inh inconclusive, FBPA Giardia inh -2.6%, Sm TGR inh -5.5% and TbPYK inhibitor -3.1%.
CCOC(=O)C1=C(CCl)NC(=O)NC1c1ccc2c(c1)OCO2 (stereo unspecified) was read as HCMV inh -5.4, RE007 growth inh -21.8%, FMDV inh inconclusive, FBPA Giardia inh 0.6%, Sm TGR inh 8.91µM* and TbPYK inhibitor 0.4%.
Screening CC[C@H](C)Cc1cn([C@@H](CCCCNC(=O)OC(C)(C)C)C(=O)NCCCCCCCCCCC(=O)N2CCN(C(=O)OC(C)(C)C)CC2)nn1 returned HCMV inh 21.1, RE007 growth inh 4.0%, FMDV inh 14.1µM*, Sm TGR inh -2.0% and TbPYK inhibitor -5.4%.
Screening CCSc1ncc(Cl)c(C(=O)Nc2nc3ccc(OC)cc3s2)n1 returned HCMV inh -15.2, FMDV inh -18.1%, Sm TGR inh -3.8% and TbPYK inhibitor -4.9%.
`COC(=O)CCCC1=CC2=CC(=O)C(C)(OC(=O)c3cccs3)C(=O)C2=CN1Cc1ccco1` (stereo unspecified) gave HCMV inh -2.5, RE007 growth inh -12.8%, FMDV inh -11.3%, FBPA Giardia inh inconclusive, Sm TGR inh 35.5µM* and TbPYK inhibitor -4.2%.
Screening CC(C)(C)Cc1c(-c2ccc(Cl)cc2)nc2ccc(Br)cn12 returned HCMV inh -15.9, RE007 growth inh -3.0%, FMDV inh -1.2% and TbPYK inhibitor 7.0%.
Screening Cc1cc(C)cc(NS(=O)(=O)c2ccc(-c3cc(C)no3)cc2)c1 returned HCMV inh -80.3*, FMDV inh 21.0%, Sm TGR inh 4.8% and TbPYK inhibitor 3.1%.
For CCc1ccc(C2CC(=O)N(c3cccc(C(F)(F)F)c3)C3=C2C(=O)OC3)cc1 (stereo unspecified) the results were HCMV inh 18.2, FMDV inh -23.8%, Sm TGR inh 1.0% and TbPYK inhibitor 1.3%.
Cc1ccc(NC(=O)C2CCN(S(=O)(=O)c3ccccc3)CC2)cc1 was read as HCMV inh inconclusive, RE007 growth inh 17.6%, FMDV inh inconclusive, FBPA Giardia inh 1.3%, Sm TGR inh 11.7% and TbPYK inhibitor -1.1%.
For C/C(=N/NS(=O)(=O)c1ccc(Br)cc1)c1c[nH]c2ccccc12 the results were HCMV inh -12.9, RE007 growth inh 6.9%, FMDV inh 15.3%, Sm TGR inh 39.8µM* and TbPYK inhibitor -3.0%.
`C[C@@H]1CCCCO[C@@H](CN(C)Cc2ccc(C(=O)O)cc2)[C@@H](C)CN([C@H](C)CO)C(=O)c2cc(NS(C)(=O)=O)ccc2O1` gave HCMV inh 4.5.
O=[N+]([O-])c1ccc(/C=N/NC(=S)Nc2ccc(Cl)cc2Cl)s1 was read as HCMV inh -63.7*, RE007 growth inh 2.1%, FMDV inh -20.6%, FBPA Giardia inh -27.3%, Sm TGR inh 44.7µM* and TbPYK inhibitor -5.3%.
`Cc1cc(C)cc(-n2c(SCC(N)=O)nc3c(oc4ccccc43)c2=O)c1` gave HCMV inh -39.7, FMDV inh -21.0%, Sm TGR inh -4.5% and TbPYK inhibitor 0.3%.
O=C(CCCN1C(=O)/C(=C\c2ccccc2)SC1=S)Nc1cccc(C(=O)O)c1 was read as HCMV inh -16.1, RE007 growth inh 3.2%, FMDV inh -2.4%, FBPA Giardia inh 11.5%, Sm TGR inh -2.4% and TbPYK inhibitor -3.0%.
O=C(CSC1=Nc2ccccc2C2=NC(Cc3ccccc3)C(=O)N12)Nc1ccccc1C(F)(F)F (stereo unspecified) was read as HCMV inh -23.3, FMDV inh 19.7%, Sm TGR inh 5.2% and TbPYK inhibitor -1.7%.
